The full data set covers some 8,800 targets. This sample favours those with a hit. About 0.5% of all pairs of compound and target were hits.
Key:
Assay in all cases: log2 fold change, soluble protein after heating vs DMSO (PISA); higher = thermal stabilisation; K562 lysate, 10 uM; active = over 0.2 and 3.5 SD of the protein, either way, in both replicates (recomputed)
alvocidib = compound: CN1CC[C@H](c2c(O)cc(O)c3c(=O)cc(-c4ccccc4Cl)oc23)[C@H](O)C1 [alvocidib]
In short: (§1)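 Following dounce homogenisation of K562 pellets in PBS pH 7.4 with 1 mM MgCl2, crude extract at 1 mg/mL protein was incubated for 30 min with 10 μM compound. Aliquots were then heated for 3 min over 48°C-58°C and pooled, NP-40 was added to 0.5% at 4°C, and soluble protein was recovered as the supernatant at 21,000xg for 90 min. Channel-sum-equalised TMTpro 16plex LC-MS/MS quantified this protein. Each value, from duplicates, is a log-two fold change in thermal stability relative to solvent controls.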

Tubastatin A = compound: CN1CCc2c(c3ccccc3n2Cc2ccc(C(=O)NO)cc2)C1 [Tubastatin A]
In short: as §1

[1] = compound: CNC(=O)C1=CC=CC=C1NC2=NC(=NC=C2Cl)NC3=C(C=C(C=C3)N4CCOCC4)OC
In short: as §1

defactinib = compound: CNC(=O)c1ccc(Nc2ncc(C(F)(F)F)c(NCc3nccnc3N(C)S(C)(=O)=O)n2)cc1 [defactinib]
In short: as §1

[2] = compound: CNc1nc(-c2ccc3c(N)n[nH]c3c2)cc(N2C[C@@H](C(=O)NC3CCCCC3)CC[C@H]2C)n1
In short: as §1

encorafenib = compound: COC(=O)N[C@@H](C)CNc1nccc(-c2cn(C(C)C)nc2-c2cc(Cl)cc(NS(C)(=O)=O)c2F)n1 [encorafenib]
In short: as §1

[3] = compound: COC(=O)[C@H](CCSC)NC(=O)C1=C(C=C(C=C1)NC[C@H](CS)N)C2=CC=CC=C2
In short: as §1

alisertib = compound: COc1cc(Nc2ncc3c(n2)-c2ccc(Cl)cc2C(c2c(F)cccc2OC)=NC3)ccc1C(=O)O [alisertib]
In short: as §1

[4] = compound: COc1cc2nc(-c3cc(F)ccc3O)nc(N[C@@H]3CNC[C@H]3C(C)(C)O)c2cc1OC
In short: as §1

gefitinib = compound: COc1cc2ncnc(Nc3ccc(F)c(Cl)c3)c2cc1OCCCN1CCOCC1 [gefitinib]
In short: as §1

Measured: log2 fold change

SLC25A38 (UniProt Q96DW6)
Sequence of UniProt Q96DW6 (Q96DW6 whole entry, looked up): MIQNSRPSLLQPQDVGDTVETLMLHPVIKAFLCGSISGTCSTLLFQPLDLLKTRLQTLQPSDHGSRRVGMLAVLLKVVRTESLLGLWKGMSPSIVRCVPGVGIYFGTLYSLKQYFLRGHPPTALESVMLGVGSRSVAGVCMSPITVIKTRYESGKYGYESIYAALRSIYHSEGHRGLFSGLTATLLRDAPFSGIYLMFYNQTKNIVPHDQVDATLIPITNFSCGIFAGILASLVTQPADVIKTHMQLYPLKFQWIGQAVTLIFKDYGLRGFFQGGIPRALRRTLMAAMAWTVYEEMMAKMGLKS
inactive: alvocidib -0.062 | Tubastatin A 0.014 | [1] -0.049 | defactinib 0.074 | [2] 0.06 | encorafenib -0.038 | [3] 0.321 | alisertib 0.044 | [4] 0.097 | gefitinib 0.094

SLC27A4 (UniProt Q6P1M0)
inactive: alvocidib -0.019 | Tubastatin A -0.021 | [1] -0.009 | defactinib -0.157 | [2] -0.062 | encorafenib 0.135 | [3] 0.006 | alisertib 0.039 | [4] 0.062 | gefitinib -0.067

SLC25A36 (UniProt Q96CQ1)
inactive: alvocidib 0.024 | Tubastatin A -0.047 | [1] 0.048 | defactinib 0.068 | [2] 0.029 | encorafenib 0.041 | [3] 0 | alisertib 0.04 | [4] 0.049 | gefitinib 0.025

SHC1 (UniProt P29353)
inactive: alvocidib 0.144

SND1 (UniProt Q7KZF4)
inactive: alvocidib 0.009 | Tubastatin A -0.121 | [1] 0.015 | defactinib 0.019 | [2] -0.019 | encorafenib -0.019 | [3] 0.195 | alisertib 0.026 | [4] -0.004 | gefitinib -0.017

SMC3 (UniProt Q9UQE7)
inactive: alvocidib -0.009 | Tubastatin A 0.006 | [1] 0.003 | defactinib 0.002 | [2] -0.036 | encorafenib -0.007 | [3] 0.002 | alisertib 0.005 | [4] -0.013 | gefitinib -0.005

SPHK1 isoform 2 (UniProt Q9NYA1)
inactive: alvocidib 0.023 | Tubastatin A -0.114 | [1] 0.046 | defactinib 0.076 | [2] -0.175 | encorafenib 0.018 | [3] 0.006 | alisertib 0.045 | [4] 0.022 | gefitinib 0.069

SMAD2 (UniProt Q15796)
Sequence of UniProt Q15796 (Q15796 whole entry, looked up): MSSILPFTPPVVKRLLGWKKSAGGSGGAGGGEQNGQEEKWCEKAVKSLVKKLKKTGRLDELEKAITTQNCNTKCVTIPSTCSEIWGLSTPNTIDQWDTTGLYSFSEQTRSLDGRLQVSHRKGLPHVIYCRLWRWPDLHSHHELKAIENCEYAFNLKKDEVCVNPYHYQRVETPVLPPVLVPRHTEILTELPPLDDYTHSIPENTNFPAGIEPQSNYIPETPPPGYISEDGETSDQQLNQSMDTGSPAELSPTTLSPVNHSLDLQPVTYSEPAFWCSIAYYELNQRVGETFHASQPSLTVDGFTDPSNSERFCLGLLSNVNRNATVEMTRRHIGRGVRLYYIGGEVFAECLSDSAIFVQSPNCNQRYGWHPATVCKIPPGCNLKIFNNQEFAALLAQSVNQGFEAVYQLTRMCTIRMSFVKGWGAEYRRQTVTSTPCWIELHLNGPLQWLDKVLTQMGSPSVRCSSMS
inactive: alvocidib -0.058 | Tubastatin A 0.009 | [1] 0.167 | defactinib 0.01 | [2] 0.038 | encorafenib -0.01 | [3] 0.03 | alisertib -0.069 | [4] 0.006 | gefitinib 0.016

STK26 (UniProt Q9P289)
Sequence of UniProt Q9P289 (Q9P289 whole entry, looked up): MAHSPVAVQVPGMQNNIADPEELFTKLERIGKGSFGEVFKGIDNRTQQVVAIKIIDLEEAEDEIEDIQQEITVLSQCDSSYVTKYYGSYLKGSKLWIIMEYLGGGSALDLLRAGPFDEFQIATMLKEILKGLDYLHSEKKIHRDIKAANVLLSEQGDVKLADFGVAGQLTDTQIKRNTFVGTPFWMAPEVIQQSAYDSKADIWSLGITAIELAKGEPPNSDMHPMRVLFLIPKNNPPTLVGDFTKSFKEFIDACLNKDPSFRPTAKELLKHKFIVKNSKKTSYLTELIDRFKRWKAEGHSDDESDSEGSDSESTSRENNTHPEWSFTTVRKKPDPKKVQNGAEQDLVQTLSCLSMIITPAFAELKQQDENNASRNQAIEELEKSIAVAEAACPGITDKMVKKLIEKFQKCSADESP
inactive: alvocidib 0.027 | Tubastatin A -0.041 | [1] 0.003 | defactinib 0.008 | [2] -0.06 | encorafenib 0.001 | [3] 0.009 | alisertib -0.004 | [4] 0.022 | gefitinib -0.016

SLC19A1 (UniProt P41440)
inactive: alvocidib -0.106 | Tubastatin A 0.047 | [1] 0.025 | defactinib 0.01 | [2] 0.037 | encorafenib 0.011 | [3] -0.018 | alisertib -0.005 | [4] 0.039 | gefitinib 0.026

SMG7 (UniProt Q92540)
Sequence of UniProt Q92540 (Q92540 whole entry, looked up): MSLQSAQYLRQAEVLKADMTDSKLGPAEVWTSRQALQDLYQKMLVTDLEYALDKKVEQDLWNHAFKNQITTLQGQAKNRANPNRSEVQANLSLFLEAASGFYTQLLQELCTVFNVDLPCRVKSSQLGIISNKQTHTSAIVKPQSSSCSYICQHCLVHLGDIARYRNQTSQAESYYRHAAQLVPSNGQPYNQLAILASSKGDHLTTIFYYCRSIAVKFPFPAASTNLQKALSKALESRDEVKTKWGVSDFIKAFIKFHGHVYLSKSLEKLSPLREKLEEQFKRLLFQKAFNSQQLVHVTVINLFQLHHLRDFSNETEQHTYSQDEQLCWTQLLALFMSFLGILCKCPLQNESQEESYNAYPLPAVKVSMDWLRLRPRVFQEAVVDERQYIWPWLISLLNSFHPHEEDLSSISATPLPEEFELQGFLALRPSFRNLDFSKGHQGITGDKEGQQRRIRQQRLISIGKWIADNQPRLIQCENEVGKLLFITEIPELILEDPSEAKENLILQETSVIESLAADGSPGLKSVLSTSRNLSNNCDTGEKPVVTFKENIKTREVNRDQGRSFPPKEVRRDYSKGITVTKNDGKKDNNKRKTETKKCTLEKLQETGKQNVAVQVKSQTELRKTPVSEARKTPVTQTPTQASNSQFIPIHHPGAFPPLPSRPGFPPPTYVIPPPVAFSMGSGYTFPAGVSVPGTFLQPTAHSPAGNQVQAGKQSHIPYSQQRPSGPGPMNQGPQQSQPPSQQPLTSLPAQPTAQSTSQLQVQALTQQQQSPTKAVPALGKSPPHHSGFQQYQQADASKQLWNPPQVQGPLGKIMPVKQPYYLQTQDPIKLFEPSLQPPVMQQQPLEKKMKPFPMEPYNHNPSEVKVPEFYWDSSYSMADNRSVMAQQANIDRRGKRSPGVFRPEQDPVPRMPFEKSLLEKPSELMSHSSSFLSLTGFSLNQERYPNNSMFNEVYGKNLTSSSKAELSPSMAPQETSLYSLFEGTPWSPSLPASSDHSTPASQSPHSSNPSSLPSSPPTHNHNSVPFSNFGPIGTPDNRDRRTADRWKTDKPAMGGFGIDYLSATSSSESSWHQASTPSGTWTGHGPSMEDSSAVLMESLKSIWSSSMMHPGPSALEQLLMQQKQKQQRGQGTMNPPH
inactive: alvocidib -0.003 | Tubastatin A 0.008 | [1] 0.018 | defactinib 0.076 | [2] -0.017 | encorafenib 0.025 | [3] 0.202 | alisertib 0.015 | [4] 0.132 | gefitinib 0.032

SYPL1 (UniProt Q16563)
inactive: alvocidib -0.132 | Tubastatin A 0.057 | [1] -0.007 | defactinib -0.014 | [2] 0.029 | encorafenib 0.013 | [3] -0.022 | alisertib 0.016 | [4] 0.012 | gefitinib -0.033

SNRPD2 (UniProt P62316)
Sequence of UniProt P62316 (P62316 whole entry, looked up): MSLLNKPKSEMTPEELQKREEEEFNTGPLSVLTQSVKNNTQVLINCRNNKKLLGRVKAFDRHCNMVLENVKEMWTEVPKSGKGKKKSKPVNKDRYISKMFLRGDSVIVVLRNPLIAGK
inactive: alvocidib -0.054 | Tubastatin A 0.027 | [1] -0.003 | defactinib -0.019 | [2] 0.021 | encorafenib 0.005 | [3] -0.027 | alisertib 0.014 | [4] 0.029 | gefitinib -0.02

SMN1 (UniProt Q16637)
Sequence of UniProt Q16637 (Q16637 whole entry, looked up): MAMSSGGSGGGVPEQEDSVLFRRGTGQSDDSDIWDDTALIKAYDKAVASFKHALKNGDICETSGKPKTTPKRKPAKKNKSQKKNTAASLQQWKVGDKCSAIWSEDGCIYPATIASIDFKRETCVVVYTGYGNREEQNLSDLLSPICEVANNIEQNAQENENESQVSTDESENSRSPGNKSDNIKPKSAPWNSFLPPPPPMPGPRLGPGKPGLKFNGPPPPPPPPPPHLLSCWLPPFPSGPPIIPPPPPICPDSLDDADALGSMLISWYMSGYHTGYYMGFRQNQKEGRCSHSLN
inactive: alvocidib -0.05 | Tubastatin A -0.173 | [1] 0.017 | defactinib -0.023 | [2] -0.01 | encorafenib 0.03 | [3] 0.149 | alisertib 0.062 | [4] -0.024 | gefitinib -0.064

SSB (UniProt P05455)
Sequence of UniProt P05455 (P05455 whole entry, looked up): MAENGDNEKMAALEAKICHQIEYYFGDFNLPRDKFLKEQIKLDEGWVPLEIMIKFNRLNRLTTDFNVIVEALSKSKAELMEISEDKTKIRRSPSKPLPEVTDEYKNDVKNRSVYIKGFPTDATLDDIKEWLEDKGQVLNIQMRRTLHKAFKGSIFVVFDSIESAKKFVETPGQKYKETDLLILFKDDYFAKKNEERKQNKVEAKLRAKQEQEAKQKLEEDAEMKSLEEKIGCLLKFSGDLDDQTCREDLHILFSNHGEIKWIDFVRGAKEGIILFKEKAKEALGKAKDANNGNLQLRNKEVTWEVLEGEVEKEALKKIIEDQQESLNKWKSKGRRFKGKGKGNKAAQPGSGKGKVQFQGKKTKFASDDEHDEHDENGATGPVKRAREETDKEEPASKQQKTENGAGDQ
inactive: alvocidib 0.057 | Tubastatin A 0.018 | [1] -0.02 | defactinib -0.019 | [2] -0.015 | encorafenib -0.029 | [3] 0.022 | alisertib -0.003 | [4] 0.002 | gefitinib -0.008

SRRT (UniProt Q9BXP5)
inactive: alvocidib 0.014 | Tubastatin A -0.195 | [1] 0.008 | defactinib -0.013 | [2] -0.02 | encorafenib 0.024 | [3] 0.202 | alisertib 0.03 | [4] -0.01 | gefitinib 0.009

SLC12A6 (UniProt Q9UHW9)
inactive: alvocidib -0.03 | Tubastatin A 0.03 | [1] 0.065 | defactinib 0.006 | [2] -0.038 | encorafenib 0.034 | [3] -0.021 | alisertib -0.006 | [4] 0.004 | gefitinib 0.093

SKA1 (UniProt Q96BD8)
inactive: alvocidib -0.046 | Tubastatin A -0.064 | [1] 0.001 | defactinib 0.015 | [2] -0.008 | encorafenib 0.129 | [3] -0.055 | alisertib -0.017 | [4] 0.017 | gefitinib -0.006

SPG11 (UniProt Q96JI7)
inactive: alvocidib 0.161 | Tubastatin A -0.129 | [1] -0.058 | defactinib -0.015 | [2] -0.003 | encorafenib 0.049 | [3] 0.088 | alisertib -0.041 | [4] 0.07 | gefitinib -0.024

SPIRE1 (UniProt Q08AE8)
inactive: alvocidib -0.101 | Tubastatin A 0.02 | [1] 0.038 | defactinib -0.024 | [2] 0.084 | encorafenib -0.046 | [3] -0.036 | alisertib 0.02 | [4] 0.076 | gefitinib 0.049

SP1 (UniProt P08047)
Sequence of UniProt P08047 (P08047 whole entry, looked up): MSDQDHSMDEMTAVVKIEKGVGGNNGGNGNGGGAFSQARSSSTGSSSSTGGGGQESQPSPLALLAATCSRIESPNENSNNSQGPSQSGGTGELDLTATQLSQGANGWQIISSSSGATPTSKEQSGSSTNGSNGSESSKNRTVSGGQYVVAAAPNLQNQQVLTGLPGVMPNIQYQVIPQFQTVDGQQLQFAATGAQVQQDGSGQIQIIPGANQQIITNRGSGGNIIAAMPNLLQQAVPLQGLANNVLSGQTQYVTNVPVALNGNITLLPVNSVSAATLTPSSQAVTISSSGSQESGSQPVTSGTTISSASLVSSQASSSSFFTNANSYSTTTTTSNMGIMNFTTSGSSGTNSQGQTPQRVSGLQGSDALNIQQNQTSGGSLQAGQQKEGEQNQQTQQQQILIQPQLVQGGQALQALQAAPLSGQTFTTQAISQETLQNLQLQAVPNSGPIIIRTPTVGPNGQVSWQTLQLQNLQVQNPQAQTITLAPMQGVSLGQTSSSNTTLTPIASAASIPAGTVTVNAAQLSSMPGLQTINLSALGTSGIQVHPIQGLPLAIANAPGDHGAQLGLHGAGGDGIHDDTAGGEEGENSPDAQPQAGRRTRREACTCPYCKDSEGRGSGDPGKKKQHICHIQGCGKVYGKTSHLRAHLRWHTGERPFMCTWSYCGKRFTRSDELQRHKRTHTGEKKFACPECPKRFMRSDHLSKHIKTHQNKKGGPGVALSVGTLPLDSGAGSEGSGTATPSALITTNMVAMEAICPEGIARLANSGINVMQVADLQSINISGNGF
inactive: alvocidib -0.017 | Tubastatin A -0.013 | [1] 0.053 | defactinib 0.03 | [2] 0.104 | encorafenib 0.073 | [3] -0.087 | alisertib 0.005 | [4] -0.06 | gefitinib 0.003

SUZ12 (UniProt Q15022)
Sequence of UniProt Q15022 (Q15022 whole entry, looked up): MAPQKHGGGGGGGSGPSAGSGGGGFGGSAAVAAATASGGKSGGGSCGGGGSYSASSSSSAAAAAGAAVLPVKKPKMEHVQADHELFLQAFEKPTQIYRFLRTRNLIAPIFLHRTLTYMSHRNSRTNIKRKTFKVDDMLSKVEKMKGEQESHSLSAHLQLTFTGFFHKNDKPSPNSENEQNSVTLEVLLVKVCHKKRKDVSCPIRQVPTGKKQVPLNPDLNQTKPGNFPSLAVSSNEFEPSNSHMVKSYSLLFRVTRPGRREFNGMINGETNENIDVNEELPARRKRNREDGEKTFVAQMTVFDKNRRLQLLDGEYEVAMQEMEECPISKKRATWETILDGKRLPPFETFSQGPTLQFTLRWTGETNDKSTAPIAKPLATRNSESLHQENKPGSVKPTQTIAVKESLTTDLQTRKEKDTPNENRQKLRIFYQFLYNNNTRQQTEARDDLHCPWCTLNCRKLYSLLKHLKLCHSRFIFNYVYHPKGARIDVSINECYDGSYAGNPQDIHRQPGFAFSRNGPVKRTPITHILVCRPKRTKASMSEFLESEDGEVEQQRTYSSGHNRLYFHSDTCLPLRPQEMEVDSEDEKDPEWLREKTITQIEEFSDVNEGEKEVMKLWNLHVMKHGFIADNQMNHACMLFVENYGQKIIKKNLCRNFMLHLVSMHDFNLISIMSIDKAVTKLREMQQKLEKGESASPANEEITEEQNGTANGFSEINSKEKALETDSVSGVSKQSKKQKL
inactive: alvocidib -0.004 | Tubastatin A -0.012 | [1] 0.009 | defactinib 0.049 | [2] 0.027 | encorafenib 0 | [3] 0.101 | alisertib -0.057 | [4] -0.062 | gefitinib 0.062

SPC25 (UniProt Q9HBM1)
inactive: alvocidib -0.015 | Tubastatin A 0.009 | [1] 0.024 | defactinib -0.017 | [2] -0.014 | encorafenib 0.034 | [3] 0.014 | alisertib -0.008 | [4] -0.043 | gefitinib -0.011

SNAP23 (UniProt O00161)
Sequence of UniProt O00161 (O00161 whole entry, looked up): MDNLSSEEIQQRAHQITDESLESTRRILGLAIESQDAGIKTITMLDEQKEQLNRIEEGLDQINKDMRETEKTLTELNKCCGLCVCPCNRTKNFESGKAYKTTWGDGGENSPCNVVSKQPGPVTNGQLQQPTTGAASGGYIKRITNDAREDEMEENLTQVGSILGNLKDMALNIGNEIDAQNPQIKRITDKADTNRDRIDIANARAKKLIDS
inactive: alvocidib 0.035 | Tubastatin A 0.015 | [1] -0.027 | defactinib -0.002 | [2] -0.01 | encorafenib 0 | [3] -0.033 | alisertib -0.015 | [4] 0.005 | gefitinib 0.02

SPATS2 (UniProt Q86XZ4)
inactive: alvocidib 0.039 | Tubastatin A -0.075 | [1] 0.019 | defactinib 0.353 | [2] 0.036 | encorafenib 0.066 | [3] -0.195 | alisertib -0.015 | [4] -0.047 | gefitinib 0

STARD3 isoform 3 (UniProt Q14849)
inactive: alvocidib -0.037 | Tubastatin A 0.079 | [1] 0.004 | defactinib -0.019 | [2] 0.068 | encorafenib -0.029 | [3] 0.055 | alisertib -0.007 | [4] -0.059 | gefitinib 0.081

TARBP2 (UniProt Q15633)
inactive: alvocidib 0.016 | Tubastatin A -0.147 | [1] 0.038 | defactinib 0.017 | [2] -0.026 | encorafenib 0.037 | [3] 0.072 | alisertib -0.039 | [4] 0.008 | gefitinib -0.01

SLC25A17 (UniProt O43808)
inactive: alvocidib -0.216 | Tubastatin A 0.094 | [1] 0.007 | defactinib -0.036 | [2] 0.006 | encorafenib 0.004 | [3] -0.009 | alisertib 0.019 | [4] -0.011 | gefitinib 0.026

From the supplement of paper PMC10849652
